A selection: hits, their analogues and other compounds. The true share with any hit is near 4.2%.
RecA intein inh: Mtb RecA intein splicing inhibition | cell-free RecA intein splicing, fluorescence | P9WHJ3 | inhibition, % (test concentration not listed) | 290,000 compounds, 0.75% hits; in the data active = inhibition above about 30%;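 note: 0% = vehicle wells and 100% = reference inhibitor control wells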
Target sequence (P9WHJ3 whole entry, looked up): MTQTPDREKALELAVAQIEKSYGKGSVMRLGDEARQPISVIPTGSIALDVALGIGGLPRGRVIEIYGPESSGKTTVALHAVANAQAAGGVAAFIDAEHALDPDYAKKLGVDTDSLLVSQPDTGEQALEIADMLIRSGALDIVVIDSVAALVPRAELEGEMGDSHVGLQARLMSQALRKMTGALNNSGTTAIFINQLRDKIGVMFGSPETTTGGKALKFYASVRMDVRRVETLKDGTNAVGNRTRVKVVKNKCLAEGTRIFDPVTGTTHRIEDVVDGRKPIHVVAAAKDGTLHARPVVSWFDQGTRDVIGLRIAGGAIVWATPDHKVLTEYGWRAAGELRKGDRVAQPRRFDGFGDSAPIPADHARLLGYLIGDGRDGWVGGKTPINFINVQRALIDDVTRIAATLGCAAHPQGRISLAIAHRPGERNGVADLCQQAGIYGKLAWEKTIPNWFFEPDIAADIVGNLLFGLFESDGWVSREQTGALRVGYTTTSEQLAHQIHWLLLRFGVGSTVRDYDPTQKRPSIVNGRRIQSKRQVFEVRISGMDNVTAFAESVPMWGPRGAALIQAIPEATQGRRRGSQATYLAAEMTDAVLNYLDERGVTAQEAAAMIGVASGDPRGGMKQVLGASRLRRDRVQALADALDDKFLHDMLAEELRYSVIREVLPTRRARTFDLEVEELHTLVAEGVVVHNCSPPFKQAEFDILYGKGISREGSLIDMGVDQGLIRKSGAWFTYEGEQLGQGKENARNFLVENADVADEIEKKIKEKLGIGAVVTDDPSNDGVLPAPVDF
FBA Mtb inh: Mtb fructose-bisphosphate aldolase inhibition; inhibition, % at 1 µM; P9WQA3; 360,000 compounds, 2.3% hits; purified M. tuberculosis FBA, fluorescence read-out; AID 588726; in the data active = inhibition above about 27%;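 note: 0% = vehicle and 100% = reference inhibitor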
PrPC surface inh: inhibitors of human cell surface prion protein PrPC | P04156 | TR-FRET read-out | inhibition, % at 13.8 µM | 370,000 compounds, 0.43% hits; in the data active = inhibition above about 24%; note: 0% = median of the test wells and 100% = reference compound wells
BJeLR viability: kills HRASV12-expressing BJeLR cells | BJeLR (HRASV12) viability, CellTiter-Glo ATP luminescence, 48 h | inhibition, % (test concentration not listed) | 300,000 compounds, 0.17% hits | AID 1554; in the data active = inhibition above about 50%
GDH-TPI counter: counter-screen for M. tuberculosis FBA inhibitors: GDH-TPI coupled enzymes. GDH-TPI coupled enzyme counterscreen, NADH absorbance. inhibition, % at 4.8 µM. 360,000 compounds, 1.2% hits; in the data active = inhibition above about 30%;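 note: 0% = DMSO wells and 100% = wells lacking the enzyme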
GFP chromophore: counter-screen: blocks GFP chromophore formation | shares compounds with RecA intein inh | cell-free GFP chromophore formation, fluorescence | EC50, µM | 2,100 compounds, 83% hits | AID 434968; call rule not given here
* = called active by the depositor; · = not tested or not shown.

SMILES | RecA intein inh | FBA Mtb inh | PrPC surface inh | BJeLR viability | GDH-TPI counter | GFP chromophore
Cc1ccc(C2=CC(=O)CC(C)(C)C2)cc1 | · | 3.8 | 3.6 | · | 16.1 | ·
Cc1ccc(CN2CCCCC(NC(=O)Nc3ccccc3F)C2=O)cc1 (stereo not given) | · | · | 7.8 | · | · | ·
O=C(OCC(=O)N1CCOCC1)c1cc(S(=O)(=O)N2CCOCC2)c(Cl)cc1Cl | · | 1.2 | 4.0 | · | 10.0 | ·
O=S1(=O)c2ccc(N3CCCC3)cc2Oc2ccccc2CN1Cc1cn(Cc2cccc(F)c2)nn1 | · | · | 3.0 | · | · | ·
Fc1ccc(-[n+]2nc(Nc3ccccc3)sc2-c2c3ccccc3cc3ccccc23)cc1 | 48.6* | -2.9 | 3.9 | 32.7 | 9.2 | 16.4*
Cc1[nH]nc2c1C(c1ccc3c(c1)OCO3)C(C#N)=C(N)O2 (stereo not given) | 66.5* | 1.9 | 2.4 | -5.8 | 7.2 | 38.6*
O=C1C(Nc2ccccc2)=C/C(=N/S(=O)(=O)c2cccs2)c2ccccc21 | 38.5* | -4.2 | · | -12.7 | 13.8 | 0.277*
COC(=O)[C@]12C[C@H](CC(=O)NCc3ccc(OC)c(OC)c3)C(=O)N(CCc3ccc(OC)c(OC)c3)C1=C[C@H](COCc1ccccc1)O[C@@H]2C | · | · | -4.7 | · | · | ·
CCCCOP(=O)(OCCCC)C1(NS(=O)(=O)c2ccccc2)C=CC(=O)c2ccccc21 (stereo not given) | 88.2* | -1.0 | -24.3 | -8.4 | 14.3 | 4.99*
COc1cccc(C(c2c(C)[nH]n(-c3ccccc3)c2=O)c2c(C)[nH]n(-c3ccccc3)c2=O)c1O | 66.5* | 0.4 | 4.8 | 0.4 | 15.5 | 1.48*
COC(=O)c1[nH]c(=O)c2ccccc2c1O | 80.8* | 4.2 | · | -0.1 | 17.9 | 14.6*
Cc1ccc(OCc2nnc(SCC(=O)c3ccc(-c4ccccc4)cc3)n2Cc2ccco2)cc1 | · | · | -10.5 | · | · | ·
O=c1nc(-c2ccccc2)c2ccccc2[nH]1 | · | 13.2 | 1.1 | -4.9 | 10.9 | ·
S=C1NCCC12C(=S)Nc1ccccc12 (stereo not given) | 37.2* | -0.1 | -2.3 | -12.9 | 9.0 | >38
COc1ccc2cc(CO)n(C)c2c1 | · | 0.8 | -6.6 | · | 5.9 | ·
COc1cccc(C(c2c(C)[nH]n(-c3ccccc3)c2=O)c2c(C)[nH]n(-c3ccccc3)c2=O)c1OC | 93.7* | 1.6 | -2.4 | -0.5 | 6.2 | 1.77*
CS(=O)(=O)c1ccc(C(=O)OCc2nnc(-c3ccccc3)o2)cc1[N+](=O)[O-] | 73.5* | 2.5 | -12.0 | 10.4 | 2.8 | 13.6*
O=C(Nc1ccc(C(=O)O)cc1)/C(=C\c1ccc2c(c1)OCO2)NC(=O)c1ccco1 | 1.3 | -9.6 | -3.9 | 0.0 | 20.5 | ·
Cc1[nH][nH]c(=O)c1C(c1ccc(N(C)C)c(Br)c1)c1c(C)[nH][nH]c1=O | 97.3* | -3.7 | -7.5 | 0.1 | 1.3 | 0.471*
COC(=O)c1cc(-c2ccc(F)c(Cl)c2)c(=O)n2c1CCC2 | · | · | 2.8 | · | · | ·
CCOc1cc(-c2nc3ccccn3c2NCC2CCCO2)ccc1O (stereo not given) | -34.4 | 18.8 | -5.8 | -8.8 | -1.9 | ·
Cc1ccc(NC2=C(NCCO)C(=O)c3ccccc3C2=O)cc1 | 70.7* | -0.8 | 2.3 | -2.5 | 17.9 | 19.9*
C=CCNc1cccc2c1S(=O)(=O)N[C@H](C)CO2 | · | · | 4.9 | · | · | ·
O=C(N[C@H](Cc1ccccc1)C(=O)NCC1CCCCC1)[C@H]1O[C@@H](n2ccc(=O)[nH]c2=O)[C@H](O)[C@@H]1O | · | · | 1.2 | · | · | ·
CCCCN(CCCC)CCn1cnc2c([nH]c3ccc(OC)cc32)c1=O | -0.9 | 19.3 | -5.2 | 8.0 | 15.3 | ·
SMILES | RecA intein inh | FBA Mtb inh | PrPC surface inh | BJeLR viability | GDH-TPI counter | GFP chromophore
O=C1c2[nH]nc(-c3ccccc3O)c2C(c2cccc(Cl)c2)N1Cc1ccco1 (stereo not given) | 34.0* | -5.9 | 5.0 | 9.0 | -2.6 | >38
CCC(c1nnnn1CC1CCCO1)N(CCCO)Cc1cc2cccc(C)c2[nH]c1=O (stereo not given) | -1.4 | 12.8 | -2.1 | 0.0 | 4.2 | ·
Cn1c(=O)[nH]c(=O)c2c1nc([N+](=O)[O-])n2Cc1ccccc1 | 62.3* | 3.1 | 6.0 | -0.5 | 14.6 | 17.4*
CCCN(C(=O)CCc1cn(CCC)c2ccccc12)c1ccc(Oc2cccnc2)cc1 | · | · | 12.1 | · | · | ·
COc1ccccc1N1CCN(CC(=O)c2c(C)[nH]c3cc(C)ccc23)CC1 | 8.7 | -3.6 | -2.2 | -6.0 | 0.0 | >38
Fc1ccc(-c2ccc3c(n2)CCCN3Cc2ccccc2C(F)(F)F)cc1 | · | · | 0.8 | · | · | ·
Cc1ccc(NC(=O)C(CC(C)C)NC(N)=O)cc1 (stereo not given) | 32.8* | -0.1 | -3.2 | -4.9 | -0.6 | >38
CC(C)CCn1c(Sc2nc3ccccc3o2)nc2c1c(=O)[nH]c(=O)n2C | 31.1* | -1.7 | -3.6 | -0.8 | -4.4 | 5.03*
COc1ccc(S[C@]2(C(=O)NCc3ccccc3)CC(=O)N[C@@H]2c2ccc(OC)cc2)cc1 | · | · | 6.2 | · | · | ·
FC(F)(F)c1ccc2c(c1)N(CCCN1CCN(CCCl)CC1)c1ccccc1S2 | 63.3* | 12.4 | -24.2 | 1.4 | -5.9 | 17.2*
N#CC1=C(N)Oc2n[nH]c(-c3ccccc3)c2C1c1ccsc1 (stereo not given) | 86.5* | -2.5 | -4.3 | 17.1 | 21.7 | 30.9*
O=C1CC(c2ccccc2)n2nc(N3C(=O)CCC3=O)nc2N1 (stereo not given) | -0.4 | 2.9 | 8.3 | -2.2 | 8.9 | ·
COc1cc(/C=C2/SC(=S)NC2=O)ccc1OS(=O)(=O)c1ccc(C)cc1 | 35.6* | -3.6 | · | -1.4 | 15.7 | 22.9*
C/C(=N/NC(=O)c1ccoc1C)c1cccs1 | · | · | 5.5 | · | · | ·
CCc1ccccc1N1C(=O)C(Cl)=C(N2CCOCC2)C1=O | 67.4* | -2.9 | -0.5 | -6.1 | -2.9 | 9.91*
COC(=O)[C@H]1C[C@]2(C(/C=C(\C)CCC=C(C)C)S(=O)(=O)c3ccccc3)c3ccccc3N[C@H]2N1 (stereo not given in full) | · | · | -1.7 | · | · | ·
COc1cccc2c1[C@H](/C=C/c1ccccc1)[C@@H]([C@H](O)CO)OC2 | · | · | -0.9 | · | · | ·
COC(=O)C1=C(C)N(C)C(=NCc2ccccc2C(F)(F)F)NC1c1ccc(Cl)cc1 (stereo not given) | · | · | -29.4 | · | · | ·
COC(=O)c1cc2c(c3c4ccccc4n(S(=O)(=O)c4ccc(C)cc4)c13)C(=O)N(C)C2 | · | · | 14.6 | · | · | ·
O=C1/C(=C/c2ccncc2)SC(=S)N1Nc1ccccc1 | 8.6 | -1.5 | 9.1 | 22.3 | 21.4 | ·
O=C1c2ccccc2-c2onc3ccc(Oc4ccccc4)c1c23 | 86.2* | -3.4 | -27.8 | 6.7 | 10.8 | 0.811*
O=C(O)COc1ccc(/C=C2/SC(=S)N(Cc3ccccc3)C2=O)cc1 | 53.2* | -3.4 | 6.2 | -11.7 | 4.3 | 35.7*

Screening results: PubChem, several laboratories
